Source: PubChem
Hits are enriched below; roughly 2.4% of the tested compounds scored in any of these assays.
WRN helicase inh = WRN helicase (human) inhibition | WRN helicase unwinding, fluorescent forked duplex, kinetic | Potency, µM (highest dose often 114 µM), for inactives: top-dose activity change, negative = inhibition, actives largely listed as inhibitors | hit rate 0.46% among 360,000 | Q14191; further: potency means the concentration at half of the fitted maximal effect; on the % scale 0 is the no-effect control and ±100 the full control effect; nearly all actives have a fitted effect of over 55% in size
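Fluorescence dequenching readout, ex 525 nm/em 598 nm, kinetic mode: forked duplex DNA (100 nM final) with adjacent fluorophore and quencher unwound by WRN (20 nM final) with 2 mM ATP. Compound preincubation 15 min, room temperature.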
FEN1 inh-1 = inhibitors of human flap endonuclease 1; Potency, µM (top dose mostly 114 µM), for the others: at the highest dose activity change, negative = inhibition, hits mostly inhibitors; P39748; hit rate 0.35% among 390,000; Recombinant FEN1 flap cleavage, fluorescence, 15 min; further: potency means the concentration at half of the fitted maximal effect; on the % scale 0 is the no-effect control and ±100 the full control effect; nearly all actives have a fitted effect of over 65% in size
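Quantitative HTS format: each compound was titrated, incubated with 10 nM nuclease for 15 min at room temperature, then challenged with flap substrate at 50 nM final. Signal change over 15 min gave concentration–effect curves.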
Pol iota inh = inhibitors of human DNA polymerase iota; Potency, µM (titrated, usually from 115 µM), for inactives: at the highest dose activity, negative = inhibition, hits mostly inhibitors; AID 588590; Q9UNA4; Pol iota fluorescent replication assay, 10 min; hit rate 1% among 390,000; further: potency means the concentration at half of the fitted maximal effect
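Fluorescent replication assay read twice, at 0 min and 10 min after adding 50 nM (final) substrate. Enzyme (10 nM) and compounds were first incubated 15 min at room temperature; enzyme-free buffer wells were negative controls.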
Pol beta inh-1 = DNA polymerase beta (human) inhibition; AID 485314; Potency, µM (highest dose often 114 µM), without a hit: at the top dose activity change, negative = inhibition, actives largely listed as inhibitors; hit rate 1.3% among 340,000; Pol beta primer extension/strand displacement, fluorescence kinetic; further: potency means the concentration at half of the fitted maximal effect; on the % scale 0 is the no-effect control and ±100 the full control effect
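Homogeneous kinetic assay of primer extension and strand displacement by 10 nM Pol beta, preincubated 15 min at room temperature with compound before 50 nM substrate (final) was added. Read at 0 and 10 min; four-parameter Hill fit.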
Pol kappa inh-1 = blocks human DNA polymerase kappa activity | purified Pol kappa, fluorescent DNA synthesis assay, 10 min | Potency, µM (series often up to 107 µM), without a hit: at the highest dose activity, negative = inhibition, actives largely listed as inhibitors | hit rate 0.53% among 400,000 | Q9UBT6; further: potency means the concentration at half of the fitted maximal effect; on the % scale 0 is the no-effect control and ±100 the full control effect
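Fluorescent qHTS in 1536-well format: enzyme (10 nM) and compound sat 15 min at room temperature before 50 nM substrate (final) was added. Signal taken at 0 and 10 min; no-enzyme buffer wells were negative controls.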
Pol eta inh-1 = blocks human DNA polymerase eta activity. Q9Y253. recombinant Pol eta, fluorescent DNA replication assay. Potency, µM (series often up to 114 µM), without a hit: top-dose activity change, negative = inhibition, hits mostly inhibitors. hit rate 1.2% among 390,000. AID 588591; further: potency means the concentration at half of the fitted maximal effect; on the % scale 0 is the no-effect control and ±100 the full control effect
Target sequence (Q9Y253 whole entry, looked up): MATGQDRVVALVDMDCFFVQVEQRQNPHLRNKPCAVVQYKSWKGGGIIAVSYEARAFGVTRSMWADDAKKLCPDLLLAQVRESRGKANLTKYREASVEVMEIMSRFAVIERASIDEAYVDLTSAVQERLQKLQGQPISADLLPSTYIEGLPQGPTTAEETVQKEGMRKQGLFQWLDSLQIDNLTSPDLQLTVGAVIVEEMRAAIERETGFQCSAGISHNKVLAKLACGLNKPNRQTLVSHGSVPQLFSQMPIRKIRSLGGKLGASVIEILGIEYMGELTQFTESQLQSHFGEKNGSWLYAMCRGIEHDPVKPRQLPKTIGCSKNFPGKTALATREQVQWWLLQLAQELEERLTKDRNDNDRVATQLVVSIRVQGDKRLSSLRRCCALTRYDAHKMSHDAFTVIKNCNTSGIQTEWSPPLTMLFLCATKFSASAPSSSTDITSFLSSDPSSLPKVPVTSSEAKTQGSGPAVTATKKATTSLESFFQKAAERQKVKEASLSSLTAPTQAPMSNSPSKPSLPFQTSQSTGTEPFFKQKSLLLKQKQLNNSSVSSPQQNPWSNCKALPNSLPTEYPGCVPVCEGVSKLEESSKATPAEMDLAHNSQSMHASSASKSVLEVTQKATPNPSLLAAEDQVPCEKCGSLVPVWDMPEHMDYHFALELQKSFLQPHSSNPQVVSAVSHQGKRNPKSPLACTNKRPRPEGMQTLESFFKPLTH
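Fluorescent replication assay: 50 nM final substrate added after a 15 min room-temperature compound preincubation with 10 nM enzyme. Signal taken at 0 min and again at 10 min.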
Pol beta inh-2 = Inhibitors of human DNA polymerase beta, hit validation; shares compounds with Pol beta inh-1; Pol beta primer extension/strand displacement, fluorescence kinetic; Potency, µM, most hits filed as inhibitors; hit rate 87% among 250; calls by dose curve; further: potency means the concentration at half of the fitted maximal effect
Klenow counter = Klenow polymerase inhibition, pol beta selectivity check. shares compounds with Pol beta inh-1. Klenow exo- polymerase counter-screen, fluorescent DNA substrate. activity change, negative = inhibition, % at 57.1 µM. 250 tested, under 10 active. AID 540300
HIV RT counter = counter-screen for DNA polymerase beta inhibitors: HIV-1 RT inhibition; 250 tested, under 10 active; shares compounds with Pol beta inh-1; HIV-1 RT polymerase activity, counter-screen; activity % (negative = inhibition, positive = activation), % at 57.1 µM
POLB valid = DNA polymerase beta inhibition, radiolabeled validation. shares compounds with Pol beta inh-1. radiolabeled primer extension gel assay, phosphorimager. inhibition, % at 10 µM. hit rate 91% among 110. AID 540325;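 active means inhibition at 10 µM of 30% or more; inconclusive means no clear call, values can overlap the other calls; inactive means inhibition at 10 µM under 30%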
POLI cherry-pick = Inhibitors of human DNA polymerase iota, confirmation; shares compounds with Pol kappa inh-1; Pol iota primer extension, TAMRA/BHQ fluorescence; Potency, µM, usual class: inhibitors; hit rate 77% among 1,500; further: potency means the concentration at half of the fitted maximal effect
GALK inh confirm = confirmation of human galactokinase (GALK) inhibitors; shares compounds with Pol eta inh-1; Potency, µM (top dose mostly 115 µM), inactives show at the top dose activity, negative = inhibition, actives largely listed as inhibitors; purified GALK, Kinase-Glo ATP depletion luminescence; hit rate 70% among 150
GALK redox cs = counter-screen for GALK inhibitors: redox cycling H2O2 generation. shares compounds with Pol eta inh-1. Phenol red-HRP H2O2 redox cycling, absorbance 600 nm. Potency, µM (series often up to 115 µM), for the others: at the top dose activity change, negative = H2O2 signal, hits mostly inhibitors. hit rate 40% among 150. AID 2035
HEK293 tox = counter-screen for GALK inhibitors: HEK293 cell cytotoxicity | hit rate 10% among 170 | shares compounds with Pol eta inh-1 | AID 2547 | HEK-293 viability, ATP luminescence (CellTiter-Glo), 24/48 h | Potency, µM (series often up to 46.1 µM), without a hit: at the highest dose activity change, negative = cytotoxicity, usual class: inhibitors; further: potency means the concentration at half of the fitted maximal effect; on the % scale 0 is the no-effect control and ±100 the full control effect
Pol kappa inh-2 = Pol kappa (human) inhibition, cherry-pick confirmation; shares compounds with Pol eta inh-1; purified Pol-kappa, fluorescent strand-displacement substrate; Potency, µM, actives largely listed as inhibitors; hit rate 76% among 920; AID 720501; further: potency means the concentration at half of the fitted maximal effect
Pol eta inh-2 = Pol eta (human) inhibition, cherry-pick confirmation; shares compounds with Pol eta inh-1; Pol eta primer extension, TAMRA/BHQ fluorescence, 10 min; Potency, µM, actives largely listed as inhibitors; hit rate 64% among 2,600; AID 720502; further: potency means the concentration at half of the fitted maximal effect
FEN1 inh-2 = FEN1 inhibition, cherry-pick retest; shares compounds with FEN1 inh-1; FEN1 flap cleavage, TAMRA/BHQ2 fluorogenic DNA substrate; Potency, µM, usual class: inhibitors; hit rate 79% among 880; AID 720498; further: potency means the concentration at half of the fitted maximal effect; nearly all actives have a fitted effect of over 60% in size
* marks the source's active call; other numbers are inactive results; ? = inconclusive; . = no result shown; [ ] = another dose, or the depositor's remark. Unless noted, the call rests on the fitted dose curve; in most records, active means well fitted curve in the direction sought with a large enough effect; inconclusive means small, poorly fitted or top-dose-only effect, or another doubt; inactive means no such curve, though single readings can be large; an effect the other way counts as inactive or inconclusive.

SMILES	WRN helicase inh	FEN1 inh-1	Pol iota inh	Pol beta inh-1	Pol kappa inh-1	Pol eta inh-1	Pol beta inh-2	Klenow counter	HIV RT counter	POLI cherry-pick	Pol eta inh-2	others
O=C(CC1Sc2ccccc2NC1=O)Nc1cccc(C(=O)O)c1 (centres undefined)	-18.1%[57.1 µM]	-19.6%	50.1µM*	20µM*	35.5µM*	6.31µM*	28.2*	13.4	29.0	42.3*	7.57*	POLB valid=16.0
O=C(O)Cc1ccc(S(=O)(=O)N2CCCC2)s1	-26.2%	-5.4%	?	.	79.4µM*	7.08µM*	.	.	.	47.4*	30.1*	Pol kappa inh-2=11.9*
O=S(=O)(c1cccc(S(=O)(=O)N2CCN(c3ncccn3)CC2)c1)N1CCOCC1	-5.8%	-6.9%	9.5%	-3.4%	-3.3%	0.3%	.	.	.	.	.
CSc1cccc(CN2CCC(CO)(Cc3ccccc3)CC2)c1	2.2%[57.1 µM]	-2.2%	66.7%	8.3%	-9.2%	-13.6%	.	.	.	.	.
COc1ccc(S(=O)(=O)Nc2ccc(S(=O)(=O)Nc3ccc(F)cc3)cc2)cc1C	-12.4%	-10.9%	?	7.0%	-2.8%	-13.7%	.	.	.	.	.
N#C/C(=C\c1ccc(OCc2ccc(Br)cc2)cc1)C(=O)Nc1cccc(C(=O)O)c1	-23.9%[11.6 µM]	?	115.0%	8.91µM*	-4.5%	?	15.8*	0.6	21.7	67*	.
Cc1ccc(C(=O)Nc2cccc(Oc3ccccc3)c2)o1	-13.4%	1.5%	-10.8%	3.0%	-8.2%	-23.1%	.	.	.	.	.
O=C(OCc1cc(=O)n2c(n1)sc1ccccc12)c1ccc2c(=O)n3c(nc2c1)CCC3	-6.4%[11.6 µM]	6.8%	?	10µM*	?	?	12.6*	-17.2	26.8	.	.
CN(CCC#N)C(=O)COC(=O)c1c2c(nc3ccccc13)/C(=C/c1ccco1)CC2	?	50.1µM*	3.16µM*	8.91µM*	20µM*	6.31µM*	22.4*	-26.9	6.0	29.9*	53.6*	FEN1 inh-2=67.5*
CSc1nc(SCC(=O)O)c2sc3nc(-c4ccccc4)c4c(c3c2n1)CCC4	?	?	?	2.51µM*	?	?	3.98*	?	-3.5	15*	67.5*
O=S(=O)(Nc1nccs1)c1ccc(Nc2nnc(-c3ccccc3)c3ccccc23)cc1	?	89.1µM*	?	14.1µM*	-17.9%	?	35.5*	1.0	30.8	.	.	FEN1 inh-2=?
COc1ccc(N2CCN(C(=O)Cc3ccc(S(=O)(=O)N4CCOCC4)s3)CC2)cc1	?	-20.0%	20µM*	12.6µM*	79.4µM*	20µM*	31.6*	-32.9	45.4	42.3*	47.8*	POLB valid=83.3*
CCc1nc2ccc(C(=O)N(C)CCN(C)C)cn2c1N(CC)C(=O)NCCc1ccccc1	-7.6%	.	.	.	.	.	.	.	.	.	.
COc1ccccc1/C=c1\sc2nc(-c3ccco3)nn2c1=O	39.8µM*	50.1µM*	17.8µM*	10µM*	31.6µM*	8.91µM*	28.2*	-31.7	4.3	42.3*	19*	POLB valid=95.5*;FEN1 inh-2=?
O=S(=O)(c1ccc(Br)cc1)c1nc(-c2ccccc2)oc1NCCN1CCOCC1	-9.2%	-10.0%	1.5%	-3.0%	-5.8%	-6.1%	.	.	.	.	.
O=c1c(Cl)c(O)c2cccc3c4ccccc4n1c23	-29.5%	?	1.3%	?	-5.1%	?	.	.	.	.	.
COC(=O)C1=C(C)NC(C)=C([N+](=O)[O-])C1c1ccccc1C(F)(F)F (centres undefined)	-2.4%	-0.6%	-11.0%	1.3%[57.1 µM]	-14.4%[60.1 µM]	-10.2%	.	.	.	.	.
Oc1cccc(/C=N/NC(=S)Nc2cccnc2)c1O	?	?	7.94µM*	15.8µM*	?	20µM*	.	.	.	37.7*	84.9*
O=C1/C(=C\c2ccc(O)c(O)c2)C(c2ccccc2)=NN1c1ccccc1	?	-14.0%	22.4µM*	8.91µM*	70.8µM*	8.91µM*	7.08*	-12.2	-17.8	.	42.6*	GALK inh confirm=?;GALK redox cs=?;HEK293 tox=-11.6%;Pol kappa inh-2=18.9*
CCN1CCN(Cc2ccc(NC(=O)c3ccc(C)c(NC(=O)c4cc(-c5ccc(Br)cc5)n[nH]4)c3)cc2C(F)(F)F)CC1	4.1%	-1.3%	-23.5%	-2.0%	-7.7%	-13.5%	.	.	.	.	.
CCOC(=O)C1CCCN(Cc2ccc(OC)cc2OC)C1 (centres undefined)	3.5%	-9.3%	20.0%	16.1%	-5.7%	5.0%	.	.	.	.	.
